# A number with no mark means an inactive call. Inconclusive results are not listed. Entries that show only a call come without a potency. Activity calls are given as the source filed them. Unless noted, the call rests on the fitted dose curve; in most records, active means well fitted curve in the direction sought with a large enough effect; inconclusive means small, poorly fitted or top-dose-only effect, or another doubt; inactive means no such curve, though single readings can be large; an effect the other way counts as inactive or inconclusive.
# How the values were obtained:
# [1] = molecular target: Luciferin 4-monooxygenase (Photinus pyralis) (UniProt P08659); assay: Biochemical firefly luciferase enzyme assay for NPC (AID 624030);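 further: purified P. pyralis luciferase at 10 nM with luciferin and ATP substrate; nearly all actives have a fitted effect of over 70% in size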
# How it was run: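 Counter-screen for direct inhibition of the luciferase enzyme by approved-drug library compounds, run at 10 nM enzyme in 50 mM Tris acetate (final). Luminescence was read within 5 min of enzyme-buffer addition and normalized to PTC124 versus DMSO (0%).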
# [2] = S16 Schwann cell viability assay (CellTiter-Glo assay) (AID 624031);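 further: cellular ATP luminescence as a viability measure; nearly all actives have a fitted effect of over 70% in size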
# How it was run: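 Untransfected S16 rat Schwann cells; compound 24 h, 37 °C/5% CO2; CellTiter-Glo ATP luminescence. % activity vs no-cell wells and DMSO controls (0%); concentration-effect curves classed by r2, response magnitude, activity.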
# [3] = S16 Schwann cell PMP22 intronic element firefly luciferase assay (AID 624032); further: nearly all actives have a fitted effect of over 30% in size; further: potency means the concentration at half of the fitted maximal effect
# How it was run: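 Rat S16 Schwann cells stably carrying a PMP22 intronic element-driven Fluc reporter were seeded overnight, then exposed to compounds for 24 h at 37 °C. Luminescence was normalized to PTC124 (positive control) and DMSO (0% activity).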
# [4] = S16 Schwann cell PMP22 intronic element beta-lactamase assay (AID 624044; calls by dose curve; further: nearly all actives have a fitted effect of over 15% in size); conditions: S16 rat Schwann cells, PMP22 element beta-lactamase FRET, 24 h; ratio activity, negative = inhibition: at 38.3 µM (top of the series) unless noted
# How it was run: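 Rat S16 Schwann cells with beta-Lac driven by a PMP22 intronic element, compound-treated 24 h at 37 °C. LiveBLAzer FRET B/G read: 460 nm normalized to potassium clavulanate vs DMSO; 535 nm FRET as viability; concentration-effect curves classified.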
# AA1029 = assay: qHTS profiling for inhibitors of Plasmodium falciparum proliferation (AID 504749); further: nearly all actives have a fitted effect of over 60% in size; conditions: P. falciparum in erythrocytes, SYBR Green DNA, 72 h; series mostly up to 28.7 µM
# How it was run: (§1)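 P. falciparum-infected erythrocytes (0.3% parasitemia, 2.5% hematocrit final) were exposed to compounds for 72 h at 37 C in 5% CO2, then lysed with SYBR Green buffer overnight at room temperature; parasite DNA fluorescence was normalized to artemisinin and DMSO controls.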
# CP211 = assay: as above; conditions: P. falciparum in erythrocytes, SYBR Green DNA, 72 h; series mostly up to 28.7 µM
# How it was run: as §1
# CP217 = assay: as above; conditions: P. falciparum in erythrocytes, SYBR Green DNA, 72 h; series mostly up to 28.7 µM
# How it was run: as §1
# CP250 = assay: as above; conditions: P. falciparum in erythrocytes, SYBR Green DNA, 72 h; series mostly up to 12.8 µM
# How it was run: as §1
# CP252 = assay: as above; conditions: P. falciparum in erythrocytes, SYBR Green DNA, 72 h; series mostly up to 12.8 µM
# How it was run: as §1
# CP256 = assay: as above; conditions: P. falciparum in erythrocytes, SYBR Green DNA, 72 h; series mostly up to 28.7 µM
# How it was run: as §1
# CP297 = assay: as above; conditions: P. falciparum in erythrocytes, SYBR Green DNA, 72 h; series mostly up to 28.7 µM
# How it was run: as §1
# CP315 = assay: as above; conditions: P. falciparum in erythrocytes, SYBR Green DNA, 72 h; series mostly up to 28.7 µM
# How it was run: as §1
# DIV14 = assay: as above; conditions: P. falciparum in erythrocytes, SYBR Green DNA, 72 h; series mostly up to 28.7 µM
# How it was run: as §1
# FAB9 = assay: as above; conditions: P. falciparum in erythrocytes, SYBR Green DNA, 72 h; series mostly up to 28.7 µM
# How it was run: as §1
# JCK = assay: as above; conditions: P. falciparum in erythrocytes, SYBR Green DNA, 72 h; series mostly up to 28.7 µM
# How it was run: as §1
# N140 = assay: as above; conditions: P. falciparum in erythrocytes, SYBR Green DNA, 72 h; series mostly up to 28.7 µM
# How it was run: as §1
# PC15 = assay: as above; conditions: P. falciparum in erythrocytes, SYBR Green DNA, 72 h; series mostly up to 28.7 µM
# How it was run: as §1
# [5] = molecular target: Cytochrome P450 1A2 (Homo sapiens) (UniProt P05177); assay: p450-cyp1a2 (AID 410; calls by dose curve)
# How it was run: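 Human CYP1A2 (20nM) demethylated Luciferin-ME at its Km (100uM) in 100mM KPO4. After 10 min compound preincubation, NADPH regeneration ran the reaction 60 min at room temperature. Luciferin was read by luminescence, normalized to 57 uM furafylline.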
# [6] = NFAT Signaling Pathway (AID 444; active means well fitted curve in either direction with a large enough effect, not every such curve was filed as active;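 further: carbachol stimulus at about its EC50 of 1 µM final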); conditions: Jurkat NFAT-bla M1, carbachol, beta-lactamase ratio, 5 h; at 17.2 µM (top of the series)
# How it was run: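 Jurkat cells carrying an NFAT-driven β-lactamase reporter and co-transfected muscarinic M1 receptor were treated with compound plus carbachol (1 uM final, an EC50 level) for 5 h at 37 °C. CCF4 loading followed for 1 h at RT; 460/530 nm ratio gave %activity.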
# [7] = molecular target: Glucocorticoid receptor (Homo sapiens) (UniProt P04150); assay: GR-GFP Redistribution (AID 450;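 active means compounds whose dose series gives a full or clear partial fitted curve of increased nuclear translocation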; further: potency means the concentration at half of the fitted maximal effect); conditions: U2OS GR-GFP nuclear translocation, laser cytometry, 2 h
# Glucocorticoid receptor (Homo sapiens), sequence (P04150 whole entry, looked up): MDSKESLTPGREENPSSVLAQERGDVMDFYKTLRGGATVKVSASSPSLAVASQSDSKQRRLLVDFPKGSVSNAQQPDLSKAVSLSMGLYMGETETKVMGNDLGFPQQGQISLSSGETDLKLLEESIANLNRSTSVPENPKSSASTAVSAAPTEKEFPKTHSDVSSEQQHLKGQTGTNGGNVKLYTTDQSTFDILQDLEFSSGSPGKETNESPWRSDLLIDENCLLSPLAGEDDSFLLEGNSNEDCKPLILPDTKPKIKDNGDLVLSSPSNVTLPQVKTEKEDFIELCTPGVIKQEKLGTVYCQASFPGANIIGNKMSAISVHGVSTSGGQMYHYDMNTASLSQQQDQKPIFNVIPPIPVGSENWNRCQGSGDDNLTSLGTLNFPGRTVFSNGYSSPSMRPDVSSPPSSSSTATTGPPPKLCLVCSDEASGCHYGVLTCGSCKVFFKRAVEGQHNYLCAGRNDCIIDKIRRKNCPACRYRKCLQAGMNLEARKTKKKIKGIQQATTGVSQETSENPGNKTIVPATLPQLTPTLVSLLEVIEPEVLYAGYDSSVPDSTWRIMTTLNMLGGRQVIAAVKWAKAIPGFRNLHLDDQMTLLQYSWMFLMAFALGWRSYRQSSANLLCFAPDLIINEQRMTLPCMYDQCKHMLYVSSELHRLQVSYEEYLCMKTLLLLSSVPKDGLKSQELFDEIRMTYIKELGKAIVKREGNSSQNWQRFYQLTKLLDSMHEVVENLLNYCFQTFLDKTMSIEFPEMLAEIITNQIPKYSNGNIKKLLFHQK
# Cytochrome P450 1A2 (Homo sapiens), sequence (P05177 whole entry, looked up): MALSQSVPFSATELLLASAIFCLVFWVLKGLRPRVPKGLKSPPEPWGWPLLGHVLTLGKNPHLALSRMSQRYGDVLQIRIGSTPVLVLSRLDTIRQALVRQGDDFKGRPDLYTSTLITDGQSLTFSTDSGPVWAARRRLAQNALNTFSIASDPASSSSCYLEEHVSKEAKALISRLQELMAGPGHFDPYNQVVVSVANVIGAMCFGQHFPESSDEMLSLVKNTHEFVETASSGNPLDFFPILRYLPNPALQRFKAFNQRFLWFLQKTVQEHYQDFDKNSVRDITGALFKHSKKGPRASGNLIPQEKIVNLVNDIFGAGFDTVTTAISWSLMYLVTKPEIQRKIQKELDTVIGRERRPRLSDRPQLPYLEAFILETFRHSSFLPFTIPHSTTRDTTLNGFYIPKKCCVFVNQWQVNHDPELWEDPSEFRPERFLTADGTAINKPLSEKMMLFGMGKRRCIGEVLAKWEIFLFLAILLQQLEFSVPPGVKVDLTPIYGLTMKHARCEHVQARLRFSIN
# Luciferin 4-monooxygenase (Photinus pyralis), sequence (P08659 whole entry, looked up): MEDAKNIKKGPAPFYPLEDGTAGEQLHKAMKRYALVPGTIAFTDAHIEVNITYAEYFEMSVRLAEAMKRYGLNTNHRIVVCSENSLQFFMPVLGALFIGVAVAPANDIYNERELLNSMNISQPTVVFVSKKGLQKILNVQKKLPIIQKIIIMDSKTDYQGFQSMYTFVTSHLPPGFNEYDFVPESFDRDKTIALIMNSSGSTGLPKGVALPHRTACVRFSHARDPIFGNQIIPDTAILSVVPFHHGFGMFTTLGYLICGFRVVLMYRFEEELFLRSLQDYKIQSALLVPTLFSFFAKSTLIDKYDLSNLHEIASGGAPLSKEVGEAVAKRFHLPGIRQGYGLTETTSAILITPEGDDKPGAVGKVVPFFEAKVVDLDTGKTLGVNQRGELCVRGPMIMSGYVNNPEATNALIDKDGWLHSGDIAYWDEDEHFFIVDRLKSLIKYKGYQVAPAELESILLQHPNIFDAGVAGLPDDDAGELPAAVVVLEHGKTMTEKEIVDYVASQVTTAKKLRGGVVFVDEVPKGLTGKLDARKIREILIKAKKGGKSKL
Structure (SMILES),Potency [1],Potency [2],Potency [3],Potency [4],Potency (AA1029),Potency (CP211),Potency (CP217),Potency (CP250),Potency (CP252),Potency (CP256),Potency (CP297),Potency (CP315),Potency (DIV14),Potency (FAB9),Potency (JCK),Potency (N140),Potency (PC15),Potency [5],"activity change, negative = inhibition [6]",Potency [7]
C[C@]12CC[C@H]3[C@@H](CCC4=CC(=O)CC[C@@]43C)[C@@H]1CC[C@@H]2O,inactive,inactive,8.09 µM (active),inactive,inactive,inactive,inactive,inactive,inactive,inactive,inactive,inactive,inactive,inactive,inactive,inactive,inactive,,,
C[C@@]12CCC(=O)C=C1C=C[C@H]1[C@H]3CC[C@](O)(CCC(=O)O)[C@]3(C)CC[C@@H]12,inactive,inactive,inactive,inactive,inactive,inactive,inactive,inactive,inactive,inactive,inactive,inactive,inactive,inactive,inactive,inactive,inactive,inactive,-1.71%,> 20.6 µM
CC(C)(C)NC[C@H](O)c1cc(Cl)c(N)c(Cl)c1,,,,,,,,,,,,,,,,,,inactive,-7.65%,
CO[C@@H](C)[C@](O)(C(=O)OCC1=CCN2CC[C@@H](O)[C@H]12)C(C)C,,,,,,,,,,,,,,,,,,inactive,,> 20.6 µM
CN(C)[C@@H]1C(=O)C(C(N)=O)=C(O)[C@]2(O)C(=O)C3=C(O)c4c(O)ccc(Cl)c4[C@](C)(O)[C@H]3C[C@@H]12,inactive,inactive,inactive,inactive,inactive,inactive,inactive,inactive,inactive,inactive,inactive,inactive,inactive,inactive,inactive,inactive,inactive,,-5.59%,> 20.6 µM

# From PubChem BioAssay (NCATS)
